Assay results reported in the supplement of paper PMC10646978.
± gives the standard deviation.

How the values were obtained:
Settings in all cases: modulator concentration 10 µM
[1] = system: RAW-Dual (murine macrophage reporter line); test: NF-kB reporter (SEAP) activity fold change vs agonist alone; higher = enhanced NF-kB activity
Summary of the method: (§1)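 RAW-Dual murine macrophage reporter cells were seeded at 50 000 per well in 384-well plates and pre-incubated 1 hour at 37 °C with compound pin-transferred to 10 μM final. After 1 hour, a PRR agonist was added and cells incubated overnight. Supernatant NF-κB (SEAP, QUANTI-Blue, 620 nm absorbance) and IRF (Lucia luciferase, QUANTI-Luc, luminescence) signals were divided by the mean agonist-only control on the same plate to give fold change. Two replicate plates were averaged, with errors by propagation.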

[2] = system: RAW-Dual (murine macrophage reporter line); test: IRF reporter (Lucia luciferase) activity fold change vs agonist alone; higher = enhanced IRF activity
Summary of the method: as §1

[3] = system: RAW-Dual (murine macrophage reporter line); test: viability score (confluency relative to resting cells, overnight) (fraction); higher = more viable, active = viable (0.7 or more)
Summary of the method: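 Overnight exposure to 10 μM final compound was carried out on RAW-Dual macrophages in 384-well plates. IncuCyte software generated two confluency masks over all wells imaged with IncuCyte. The viability score gives confluency in relation to resting cells. A compound met the cutoff if each mask exceeded 70% of resting cells.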

[4] = agonist: CpG ODN 1826 0.5 ug/mL

Row | Compound | NF-kB reporter [1, 4] | NF-kB reporter ([1]; agonist: LPS 0.1 ug/mL) | NF-kB reporter ([1]; agonist: MPLA […]) | IRF reporter ([2]; agonist: 3'3'-cGAMP 10 ug/mL) | IRF reporter ([2]; agonist: LPS 0.1 ug/mL) | IRF reporter ([2]; agonist: MPLA […]) | viability score [3]
1 | Nc1ncnc2c1ncn2C1CC(O)C(CO)O1 (centres undefined) | 0.992 ± 0.08 | 0.875 ± 0.065 | 1.12 ± 0.11 | 1.12 ± 0.039 | 1.29 ± 0.18 | 1.35 ± 0.26 | 1.05 (active)
2 | Cc1cn(C2C=CC(CO)O2)c(=O)[nH]c1=O (centres undefined) | 1.02 ± 0.15 | 0.902 ± 0.27 | 0.981 ± 0.06 | 0.886 ± 0.041 | 1.04 ± 0.27 | 1.04 ± 0.2 | 0.984 (active)
3 | O=C(O)CSCC(=O)NC1CCSC1=O (centres undefined) | 0.824 ± 0.065 | 0.898 ± 0.11 | 1.04 ± 0.12 | 1.01 ± 0.06 | 1.36 ± 0.13 | 1.5 ± 0.15 | 1 (active)
4 | CN(C)CCS(=O)c1ccccc1 (centres undefined) | 0.955 ± 0.08 | 0.907 ± 0.071 | 1.16 ± 0.21 | 0.983 ± 0.038 | 1.32 ± 0.23 | 1.39 ± 0.27 | 1.04 (active)
5 | CSCCC(NC(=O)C(=Cc1ccccc1)NC(=O)c1ccco1)C(=O)O (centres undefined) | 0.764 ± 0.066 | 0.842 ± 0.054 | 0.936 ± 0.081 | 1.05 ± 0.05 | 1.33 ± 0.081 | 1.49 ± 0.14 | 1 (active)
6 | CCCc1nc2ccccc2c(NC(=O)CN2CCOCC2)c1CC.O=C(O)C(=O)O | 1.01 ± 0.078 | 1.12 ± 0.093 | 1.01 ± 0.059 | 1 ± 0.048 | 1.48 ± 0.27 | 1.16 ± 0.13 | 1 (active)
7 | Cc1ccc(S(=O)(=O)Nc2cc(-c3c(O)ccc4ccccc34)c(O)c3ccccc23)cc1 | 0.941 ± 0.073 | 0.994 ± 0.076 | 1.16 ± 0.11 | 0.337 ± 0.015 | 0.808 ± 0.047 | 0.611 ± 0.075 | 0.956 (active)
8 | O=C(/C=C/c1cccc(S(=O)(=O)Nc2ccccc2)c1)NO | 2.21 ± 0.11 | 1.73 ± 0.14 | 2.67 ± 0.12 | 0.0696 ± 0.0082 | 0.285 ± 0.017 | 0.404 ± 0.12 | 0.0713 (inactive)
9 | CC1=NN(c2ccc(Cl)cc2)C(=O)C1=Cc1c(C)nn(-c2ccc(C)cc2C)c1O | 1.01 ± 0.13 | 0.866 ± 0.097 | 0.944 ± 0.051 | 0.891 ± 0.031 | 1.06 ± 0.085 | 1.15 ± 0.17 | 0.998 (active)
10 | CCS(=O)(=O)N1CC(CC#N)(n2cc(-c3ncnc4[nH]ccc34)cn2)C1 | 0.943 ± 0.099 | 1.13 ± 0.091 | 2.88 ± 0.17 | 0.189 ± 0.016 | 0.338 ± 0.035 | 0.517 ± 0.07 | 0.506 (inactive)
11 | Cc1cc(C)n(C2CC(=O)N(c3ccccc3)C2=O)n1 (centres undefined) | 1.04 ± 0.08 | 0.926 ± 0.1 | 1.21 ± 0.2 | 1.05 ± 0.04 | 1.31 ± 0.25 | 1.42 ± 0.21 | 1.02 (active)
12 | C#Cc1cccc(Nc2ncnc3cc(OCCOC)c(OCCOC)cc23)c1.Cl | 0.511 ± 0.11 | 0.348 ± 0.047 | 0.233 ± 0.014 | 0.292 ± 0.03 | 0.143 ± 0.039 | 0.0986 ± 0.027 | 0.853 (active)
13 | O=C(Nc1ccc(NS(=O)(=O)c2ccccc2)cc1)c1ccco1 | 1.12 ± 0.14 | 0.922 ± 0.13 | 0.998 ± 0.035 | 0.879 ± 0.14 | 0.818 ± 0.035 | 0.823 ± 0.095 | 1 (active)
14 | O=C(NCC(O)c1ccc(C(F)(F)F)cc1)c1cc(Br)cs1 (centres undefined) | 0.931 ± 0.047 | 0.981 ± 0.077 | 0.865 ± 0.043 | 1.14 ± 0.058 | 1.21 ± 0.077 | 1.22 ± 0.14 | 0.66 (inactive)
15 | CC(=O)Nc1ccc(C(=O)CSc2nnc[nH]2)cc1 | 0.771 ± 0.06 | 0.877 ± 0.072 | 1.01 ± 0.087 | 0.916 ± 0.045 | 1.33 ± 0.086 | 1.47 ± 0.14 | 1.01 (active)
16 | CN(C)[C@@H](CCOc1cccc2ccccc12)c1ccccc1.Cl | 0.603 ± 0.11 | 1.01 ± 0.17 | 0.66 ± 0.044 | 0.47 ± 0.015 | 1.25 ± 0.11 | 0.854 ± 0.068 | 0.178 (inactive)
17 | COc1c(OC)c2occc2c2oc(=O)ccc12 | 1.14 ± 0.32 | 0.86 ± 0.083 | 0.941 ± 0.059 | 0.551 ± 0.018 | 0.586 ± 0.17 | 0.67 ± 0.07 | 0.968 (active)
18 | C=C(CC)C(=O)c1ccc(OCC(=O)O)c(Cl)c1Cl [Prestw-259] | 0.596 ± 0.14 | 0.588 ± 0.077 | 0.722 ± 0.049 | 0.563 ± 0.02 | 1.85 ± 0.21 | 1.53 ± 0.17 | 0.953 (active)
19 | CCCc1nc2c(C)cc(-c3nc4ccccc4n3C)cc2n1Cc1ccc(-c2ccccc2C(=O)O)cc1 | 1.29 ± 0.18 | 1.16 ± 0.29 | 0.99 ± 0.073 | 0.997 ± 0.032 | 1.49 ± 0.28 | 1.06 ± 0.11 | 0.993 (active)
20 | Cl.NC1=NCC2c3ccccc3Cc3ccccc3N12 (centres undefined) | 1.03 ± 0.077 | 1.09 ± 0.056 | 1.06 ± 0.077 | 0.898 ± 0.068 | 0.982 ± 0.051 | 0.822 ± 0.11 | 1 (active)
21 | O=C(/C=C/C=C/c1ccc2c(c1)OCO2)N1CCCCC1 | 0.974 ± 0.093 | 1 ± 0.097 | 1.17 ± 0.062 | 0.842 ± 0.052 | 1.04 ± 0.16 | 1.07 ± 0.26 | 1.03 (active)
22 | CCC(C(=O)N1CC(Nc2cnccn2)C1)c1ccccc1 (centres undefined) | 0.995 ± 0.052 | 1.06 ± 0.12 | 0.996 ± 0.14 | 1.03 ± 0.067 | 1.24 ± 0.085 | 1.19 ± 0.09 | 0.984 (active)
23 | O=C(Nc1ncc(S(=O)(=O)c2ccc([N+](=O)[O-])cc2)s1)c1cccs1 | 1.06 ± 0.11 | 1.09 ± 0.06 | 0.914 ± 0.06 | 0.987 ± 0.03 | 1.49 ± 0.27 | 1.18 ± 0.21 | 1.01 (active)
24 | COc1cc2ccc(=O)oc2cc1O | 1.04 ± 0.31 | 0.862 ± 0.062 | 0.892 ± 0.057 | 0.909 ± 0.053 | 1.11 ± 0.17 | 0.946 ± 0.12 | 1 (active)
25 | O=C(Nc1ccc([N+](=O)[O-])cc1)Nc1ccc(Cl)cn1 | 0.838 ± 0.065 | 0.942 ± 0.074 | 0.986 ± 0.14 | 0.893 ± 0.041 | 1.39 ± 0.1 | 1.61 ± 0.14 | 1 (active)
26 | O=C(O)c1cc2ccccc2[nH]1 | 1.02 ± 0.087 | 0.963 ± 0.08 | 1.02 ± 0.024 | 1.02 ± 0.071 | 0.975 ± 0.14 | 0.889 ± 0.23 | 1 (active)
27 | O=C(Nc1ccccc1)NC1CCS(=O)(=O)C1 (centres undefined) | 1.02 ± 0.096 | 1.09 ± 0.1 | 0.998 ± 0.042 | 0.97 ± 0.054 | 0.889 ± 0.16 | 0.88 ± 0.18 | 0.995 (active)
